Active and inactive are the calls of the source. Unless noted, how the calls were made is not given here.

The nature of experiment [1]: compounds binding Alexa647 anti-His antibody – biochemical, small-molecule microarray, 635 nm fluorescence, artefact control for SMM control protein annotation, primary screen (AID 1128).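 Further: score merges feature fluorescence with signal-to-noise for each printed compound spot.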 Conditions: higher = more signal.
Experiment [2] relates to Human papillomavirus type 1a E7 protein (residues 1-88). The experiment in a line: HPV1a E7 small-molecule binders, primary screen, biochemical, small-molecule microarray, residues 1-88, 635 nm (AID 1129). To be noted: small-molecule microarray binding, fluorescence 635 nm; higher = more signal.
The target of experiment [3] is Focal adhesion kinase 1 (Homo sapiens) (UniProt Q05397). In words: PTK2 protein binding on printed compound slides – biochemical, small-molecule microarray, 635/667 nm fluorescence, BSA, DTT, primary screen (AID 1130).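 Further: composite of spot emission at 667 nm and signal to noise over triplicate slides.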 Conditions: 635 nm fluorescence, higher = more signal.
The subject of experiment [4] is Fibrinogen (Alexa647-labelled). The experiment in a line: Alexa647-fibrinogen binding to printed small molecules – biochemical, small-molecule microarray, 635/667 nm fluorescence, artefact control for SMM control-protein annotation, profiling panel (AID 1131).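 Further: z-score merges 667 nm fluorescence with per-spot signal-to-noise over triplicate slides.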 Conditions: fibrinogen-A647 binding fluorescence, higher = more signal.
The target in experiment [5] is Follistatin (Homo sapiens) (UniProt P19883). The experiment in a line: FST protein binding to printed compounds – biochemical, small-molecule microarray, 635/667 nm fluorescence, primary screen (AID 1132). To be noted: 635 nm fluorescence, higher = more signal.
Experiment [6] deals with Fibroblast growth factor 2 (Homo sapiens) (UniProt P09038). The experiment in a line: basic fibroblast growth factor binding to printed compounds – biochemical, small-molecule microarray, 635/667 nm fluorescence, primary screen (AID 1133). Conditions: FGF2, fluorescence 635/667, higher = more signal.
The nature of experiment [7]: JC-1 mitochondrial potential readout, lung cancer cells – cell-based, A549, JC-1 fluorescence, basal, 24 h, 100 nL, profiling panel (AID 1138).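 Further: A549 lung adenocarcinoma cells under basal conditions with no added stimulus; test concentration not given here.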 Conditions: higher = more signal.
The subject of another experiment is Lefty1. In words: Lefty1 protein binding to printed compounds – biochemical, small-molecule microarray, 635/667 nm fluorescence, primary screen (AID 1139). Conditions: fluorescence 635/667, higher = more signal.
Experiment [8] concerns wheat germ agglutinin (Triticum aestivum), Alexa647-labelled. In words: Alexa647-WGA lectin binding to printed small molecules – biochemical, small-molecule microarray, 635/667 nm fluorescence, artefact control for SMM control-protein annotation, profiling panel (AID 1140).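 Further: score merges 667 nm feature emission with signal to noise over triplicate slides.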 Conditions: WGA-A647 binding, 635 nm fluorescence, higher = more signal.
Experiment [9] deals with Luciferin 4-monooxygenase (Photinus pyralis) (UniProt P08659). In words: inhibition of purified Photinus pyralis luciferase – biochemical, luminescence, purified enzyme, 2006 set, primary screen (AID 1141).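 Further: cell-free assay with purified firefly luciferase at 100 ng per well in PBS; test concentration not given here.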 To be noted: purified firefly luciferase, SteadyGlo luminescence, 30 min; higher = more signal, called active from +8 up or from −8 down.
Experiment [10] deals with Wnt5a (protein binding on small-molecule microarray). In words: small molecules binding Wnt5a protein – biophysical, small-molecule microarray, 635/667 nm fluorescence, primary screen (AID 1142).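 Further: fluorescence read at 667 nm with signal to noise per printed feature.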 To be noted: 635 nm fluorescence, higher = more signal.
Experiment [11] is described as follows: ATP-based viability of Huh7 replicon cells – cell-based, CellTiter-Glo luminescence, basal, 48 h, cytotoxicity control for HCV replication inhibitor project, primary screen (AID 1143).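 Further: Huh7 hepatoma cells carrying a hepatitis C replication reporter with no stimulus; test concentration not given here.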 To be noted: higher = more signal, called active from +8 up or from −8 down.
A short description of experiment [12]: Pseudomonas biofilm growth suppression – PAO1 strain, BacTiter-Glo luminescence, LB-PBS, primary screen (AID 1144). To be noted: P. aeruginosa PAO1 biofilm, 12 h, higher = more signal.
Experiment [13] is described as follows: basal CRE-LacZ reporter activity in PC12 – cell-based, unstimulated, primary screen (AID 1145). To be noted: no forskolin, luminescence, 4.5 h, higher = more signal, called active from +8 up or from −8 down.
The nature of experiment [14]: forskolin-driven CRE-LacZ activity in PC12 – cell-based, CRE-LacZ reporter, forskolin-stimulated, primary screen (AID 1146).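 Further: PC12 cells with 6xCRE LacZ reporter stimulated by forskolin 10 µM; beta-galactosidase reporter signal reflecting CREB driven transcription.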 To be noted: luminescence, 4.5 h, higher = more signal, called active from +8 up or from −8 down.
Experiment [15] addresses Streptavidin (Streptomyces avidinii) (UniProt P22629). The experiment in a line: compounds binding control protein streptavidin – biophysical, small-molecule microarray, 635/667 nm fluorescence, artefact control for SMM compound annotation, primary screen (AID 1147).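 Further: signal reflects streptavidin binding to arrayed compounds as a control protein.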 To be noted: higher = more signal.
Experiment [16] in a line: probe aInhba binding on compound microarray – biochemical, small-molecule microarray, 635/667 nm fluorescence, primary screen (AID 1148).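 Further: score merges 667nm spot fluorescence with signal-to-noise for antibody binding to printed compounds.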 Conditions: higher = more signal.
Experiment [17] concerns the target Torsin-1A (Homo sapiens) (UniProt O14656). In words: TOR1A wild-type binding on microarray – cell lysate, small-molecule microarray, lysate, 635/667 nm, primary screen (AID 1149). To be noted: COS7 hTOR1A-WT lysate, 635 nm fluorescence, higher = more signal.
Experiment [18] shares this target. In words: torsin A mutant lysate binding on microarrays – cell lysate, small-molecule microarray, COS7 lysate, 635/667 nm fluorescence, primary screen (AID 1150).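 Further: score pools 667 nm emission and signal to noise measuring lysate protein binding.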 To be noted: COS7 hTOR1A mutant lysate, 635 nm fluorescence, higher = more signal.
In experiment [19] the test system is Sonic hedgehog protein (Shh). The experiment in a line: Sonic hedgehog microarray binding compounds – biochemical, small-molecule microarray, 635/667 nm fluorescence, primary screen (AID 1151).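 Further: Shh protein binding to compounds spotted on small-molecule microarray slides; score combines spot fluorescence intensity with signal-to-noise across triplicate slides.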 Conditions: 635 nm fluorescence, higher = more signal.

Sequence of Follistatin (Homo sapiens) (P19883 whole entry, looked up): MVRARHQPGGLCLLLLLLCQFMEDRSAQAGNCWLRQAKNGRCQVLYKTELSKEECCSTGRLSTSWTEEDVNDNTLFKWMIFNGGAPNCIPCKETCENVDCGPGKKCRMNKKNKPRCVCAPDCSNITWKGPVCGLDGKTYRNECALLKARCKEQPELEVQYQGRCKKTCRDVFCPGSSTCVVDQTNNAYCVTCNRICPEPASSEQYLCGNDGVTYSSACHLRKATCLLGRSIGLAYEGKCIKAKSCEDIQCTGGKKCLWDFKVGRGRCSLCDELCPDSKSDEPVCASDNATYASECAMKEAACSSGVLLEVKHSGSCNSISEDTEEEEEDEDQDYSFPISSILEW
Sequence of Torsin-1A (Homo sapiens) (O14656 whole entry, looked up): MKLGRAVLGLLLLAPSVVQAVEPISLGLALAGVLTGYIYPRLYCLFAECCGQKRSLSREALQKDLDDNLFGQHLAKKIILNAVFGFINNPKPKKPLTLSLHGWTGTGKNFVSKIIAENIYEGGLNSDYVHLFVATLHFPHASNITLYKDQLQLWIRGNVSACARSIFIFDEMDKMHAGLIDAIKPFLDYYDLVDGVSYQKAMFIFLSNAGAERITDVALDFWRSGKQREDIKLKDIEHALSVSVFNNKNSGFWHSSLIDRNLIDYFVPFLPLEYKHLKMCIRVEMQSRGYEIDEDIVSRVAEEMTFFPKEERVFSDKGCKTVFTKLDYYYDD
Sequence of Streptavidin (Streptomyces avidinii) (P22629 whole entry, looked up): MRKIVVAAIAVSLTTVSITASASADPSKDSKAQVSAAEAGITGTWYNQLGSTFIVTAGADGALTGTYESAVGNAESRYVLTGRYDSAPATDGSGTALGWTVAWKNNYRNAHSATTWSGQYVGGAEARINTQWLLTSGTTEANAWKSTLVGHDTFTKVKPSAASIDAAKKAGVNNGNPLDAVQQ
Sequence of Fibroblast growth factor 2 (Homo sapiens) (P09038 whole entry, looked up): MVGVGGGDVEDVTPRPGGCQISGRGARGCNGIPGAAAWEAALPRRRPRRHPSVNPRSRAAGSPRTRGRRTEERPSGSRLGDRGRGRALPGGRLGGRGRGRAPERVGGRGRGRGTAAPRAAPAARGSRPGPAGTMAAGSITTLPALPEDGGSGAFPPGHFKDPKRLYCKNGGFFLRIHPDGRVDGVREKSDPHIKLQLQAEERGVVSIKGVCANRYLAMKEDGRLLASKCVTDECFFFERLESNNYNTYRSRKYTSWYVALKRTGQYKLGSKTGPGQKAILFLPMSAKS
Sequence of Luciferin 4-monooxygenase (Photinus pyralis) (P08659 whole entry, looked up): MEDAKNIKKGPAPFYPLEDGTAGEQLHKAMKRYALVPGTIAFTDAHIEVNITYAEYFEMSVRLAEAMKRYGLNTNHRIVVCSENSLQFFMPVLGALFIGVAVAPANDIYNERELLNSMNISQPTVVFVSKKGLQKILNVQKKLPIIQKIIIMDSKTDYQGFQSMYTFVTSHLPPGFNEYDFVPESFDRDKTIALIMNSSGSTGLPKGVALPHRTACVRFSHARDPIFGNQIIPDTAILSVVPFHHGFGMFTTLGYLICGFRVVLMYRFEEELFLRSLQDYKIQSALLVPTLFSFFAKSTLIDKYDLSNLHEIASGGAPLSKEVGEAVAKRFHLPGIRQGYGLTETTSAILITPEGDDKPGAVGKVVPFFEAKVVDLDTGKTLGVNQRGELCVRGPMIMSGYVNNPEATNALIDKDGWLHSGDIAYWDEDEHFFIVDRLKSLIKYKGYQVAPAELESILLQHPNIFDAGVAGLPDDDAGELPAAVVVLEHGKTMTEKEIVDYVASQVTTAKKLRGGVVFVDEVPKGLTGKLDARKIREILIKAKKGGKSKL
Sequence of Focal adhesion kinase 1 (Homo sapiens) (Q05397 whole entry, looked up): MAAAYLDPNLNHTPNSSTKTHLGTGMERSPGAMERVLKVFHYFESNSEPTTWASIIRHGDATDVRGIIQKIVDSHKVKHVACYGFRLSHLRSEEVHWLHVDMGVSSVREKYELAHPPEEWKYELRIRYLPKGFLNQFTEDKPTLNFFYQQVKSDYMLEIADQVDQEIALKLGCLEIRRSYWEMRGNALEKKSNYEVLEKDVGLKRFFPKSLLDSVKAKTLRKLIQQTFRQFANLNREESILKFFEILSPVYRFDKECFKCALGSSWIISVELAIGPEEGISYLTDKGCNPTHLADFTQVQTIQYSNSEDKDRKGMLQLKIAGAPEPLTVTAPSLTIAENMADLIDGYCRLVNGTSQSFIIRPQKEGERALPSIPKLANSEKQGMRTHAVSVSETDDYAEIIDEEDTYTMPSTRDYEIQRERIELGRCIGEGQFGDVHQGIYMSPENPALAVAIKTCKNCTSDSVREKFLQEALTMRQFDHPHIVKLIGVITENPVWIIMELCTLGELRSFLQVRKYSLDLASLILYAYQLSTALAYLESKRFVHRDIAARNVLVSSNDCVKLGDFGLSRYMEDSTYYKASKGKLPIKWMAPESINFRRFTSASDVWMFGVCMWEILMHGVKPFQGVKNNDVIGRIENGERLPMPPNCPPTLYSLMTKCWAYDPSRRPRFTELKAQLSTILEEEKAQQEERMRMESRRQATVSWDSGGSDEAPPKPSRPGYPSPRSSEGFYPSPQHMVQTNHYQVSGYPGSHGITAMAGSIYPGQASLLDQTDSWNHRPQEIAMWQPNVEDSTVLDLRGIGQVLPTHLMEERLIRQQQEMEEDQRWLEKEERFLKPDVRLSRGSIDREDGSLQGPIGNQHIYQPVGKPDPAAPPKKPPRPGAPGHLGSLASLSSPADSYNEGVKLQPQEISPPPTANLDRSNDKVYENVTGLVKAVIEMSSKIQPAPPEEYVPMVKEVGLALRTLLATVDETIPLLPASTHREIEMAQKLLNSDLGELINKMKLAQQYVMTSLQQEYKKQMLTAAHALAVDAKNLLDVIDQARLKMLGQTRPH

With `COCCOC(=O)N1C(=O)[C@@]2(c3cc(C#CC4=CCCCC4)ccc31)[C@H](C(N)=O)[C@H]1C(=O)O[C@H](c3ccccc3)[C@H](c3ccccc3)N1[C@@H]2c1ccc(OCCO)cc1`, the composite z-score in experiment [1] worked out at 2.26; in experiment [2] it was 1.21; in [3], 0.797; in [4] it was 0.938; in [5] it was 0.371; in [6], 0.925. For the same compound, the composite z-score in the experiment on Lefty1 was 0.517; in experiment [8], 0.773; in experiment [10] it was 0.14; in experiment [15] it was -0.602; in experiment [16], -0.406; with Torsin-1A (Homo sapiens) [17], 0.394. For the same compound, the values for the composite z-score (in the experiment with Torsin-1A (Homo sapiens) [18]; in experiment [19]) were 0.644 and 1.02, respectively. Also, the z-score in experiment [7] is -1.65; in experiment [9], -1.8 (inactive); in experiment [11] it was -4.37 (inactive); in experiment [12], -1.72 (inactive); in experiment [13], -0.195 (inactive); in [14] it was -0.327 (inactive).
In the case of `C=CCNC(=O)[C@@H]1[C@H]2C(=O)O[C@H](c3ccccc3)[C@H](c3ccccc3)N2[C@H](c2ccc(OCCO)cc2)[C@@]12C(=O)Nc1ccc(C#CCCO)cc12`, the composite z-score in experiment [1] is 2.72; in [2] it was 1.19; in experiment [3], 1.17; in [4] it was 0.979; in experiment [5] it was 1.16; in [6] it was 1.68. Moreover, the composite z-score in the experiment on Lefty1 came out at 1.52; in experiment [8], 0.687; in experiment [10] it was 0.847; in experiment [15] it was 1.6; in [16], 1.15; with Torsin-1A (Homo sapiens) [17], 1.26. Further, the composite z-score in the experiment with Torsin-1A (Homo sapiens) [18] worked out at 1.17; in experiment [19], 1.59. Moreover, the z-score in experiment [7] is 0.103; in [9] it was -0.947 (inactive); in experiment [11] it was -0.625 (inactive); in experiment [12] it was -0.796 (inactive); in experiment [13] it was -0.141 (inactive); in experiment [14], -0.118 (inactive).
As to `CCN(CC)c1ccc(N2CC=CC34O[C@@H]5/C=C\CCCOC(=O)C5[C@H]3C(=O)N(CCO)[C@@H]4C2=O)cc1` (stereo not given in full), the composite z-score in experiment [1] is 0.449; in experiment [2], -0.57; in experiment [3] it was -0.724; in experiment [4] it was -0.837; in experiment [5], -0.654; in [6], -1.03. The composite z-score with Lefty1 was -0.2; in [8] it was -0.875; in experiment [10], -0.6; in experiment [15] it was -0.79; in experiment [16] it was -0.219; in the experiment with Torsin-1A (Homo sapiens) [17] it was -1.53. Moreover, the composite z-score with Torsin-1A (Homo sapiens) [18] was -0.705; in [19], 0.0512. For the same compound, the z-score was -0.73 in experiment [7]; -0.312 (inactive) in experiment [9]; -0.117 (inactive) in experiment [11]; 0.0243 (inactive) in [12]; 0.601 (inactive) in [13]; -0.462 (inactive) in experiment [14].
In the case of `CN(C)C(=O)[C@]1(Cc2ccccc2N=[N+]=[N-])N=C(c2ccc(OCCCO)cc2)O[C@@H]1c1ccccc1`, the composite z-score turned out to be 1.03 in [1]; 1.22 in [2]; 0.633 in experiment [3]; 0.882 in experiment [4]; 1.31 in [5]; 1.58 in experiment [6]. Further, the composite z-score with Lefty1 is 0.0484; in experiment [8] it was 0.986; in experiment [10] it was 0.8; in experiment [15] it was 1.4; in [16], 0.0928; in the experiment with Torsin-1A (Homo sapiens) [17] it was -0.09. Moreover, the results for the composite z-score (with Torsin-1A (Homo sapiens) [18]; in experiment [19]) were 0.902 and 0.0763, respectively. For the same compound, the z-score is 1.71 in [7]; -1.08 (inactive) in [9]; -4.59 (inactive) in [11]; 1.77 (inactive) in [12]; 0.69 (inactive) in experiment [13]; -2.15 (inactive) in experiment [14].

The record behind these values is PubChem BioAssay.
